Set-up in all cases: species or system human, MV4-11 + K-562 + COLO205 + SK-N-BE2 + OVCAR-8
Test [1] concerns EPHA1. The note with it: read-out: apparent Kd, compound concentrations: 100 nM and 1000 nM (sheet 'Samples'), n = 1.
The subject of test [2] is SIK2. The note with it: read-out: apparent Kd, n = 1.
In test [3] the test system is GSK3A. The note with it: read-out: apparent Kd; compound concentrations:100 nM and 1000 nM (sheet 'Samples'); n = 1.
In test [4] the test system is GSK3B. The note with it: read-out: apparent Kd; compound concentrations:100 nM and 1000 nM (sheet 'Samples'); n = 1.
The subject of test [5] is ACAD11. The note with it: read-out: apparent Kd, n = 1.
For test [6], the system named is ACVR1B. The note with it: read-out: apparent Kd, n = 1.
Test [7] concerns DDR1. The note with it: read-out: apparent Kd, n = 1.
Test [8] concerns MAP2K5. The note with it: read-out: apparent Kd, n = 1.
For test [9], the system named is BTK. Conditions: read-out: apparent Kd, compound concentrations: 100 nM and 1000 nM (sheet 'Samples'), n = 1.
Test [10] has as its system CSK. Conditions: read-out: apparent Kd; compound concentrations: 100 nM and 1000 nM (sheet 'Samples'), CATDS: 3.4286589805654001E-2; n = 1.
The test system of test [11] is EGFR. The note with it: read-out: apparent Kd, compound concentrations: 100 nM and 1000 nM (sheet 'Samples'), n = 1.
Test [12] deals with FRK. Conditions: read-out: apparent Kd, compound concentrations: 100 nM and 1000 nM (sheet 'Samples'), n = 1.
Test [13] concerns LYN. Conditions: read-out: apparent Kd, compound concentrations: 100 nM and 1000 nM (sheet 'Samples'), n = 1.
Test [14] has as its system SRC. The note with it: read-out: apparent Kd, compound concentrations: 100 nM and 1000 nM (sheet 'Samples'), n = 1.
Test [15] deals with ACVR1. Conditions: read-out: apparent Kd; compound concentrations:100 nM and 1000 nM (sheet 'Samples'); n = 1.
The test system of test [16] is CDKL5. The note with it: read-out: apparent Kd, n = 1.
Test [17] concerns ZAK. Conditions: read-out: apparent Kd, n = 1.
The test system of test [18] is FLT3. Conditions: read-out: apparent Kd; compound concentrations: 100 nM and 1000 nM (sheet 'Samples'), CATDS: 1.2283454590930699E-2; n = 1.
In test [19] the test system is CDK16. Conditions: read-out: apparent Kd; compound concentrations: 100 nM and 1000 nM (sheet 'Samples'), CATDS: 3.8372919727344801E-2; n = 1.
For test [20], the system named is DYRK1A. The note with it: read-out: apparent Kd; compound concentrations:100 nM and 1000 nM (sheet 'Samples'); n = 1.
Setting [21] is: compound concentrations:100 nM and 1000 nM (sheet 'Samples').

Read-outs that look alike come from different tables or passages of the source.

Consider `Fc1cc(Cl)ccc1Nc1ccnc2cc(-c3ccc(CN4CCOCC4)o3)ccc12` [GW560109X], for which the potency estimated from few doses in test [1] (CATDS: 7.1072488518175297E-2) was 699 nM; in test [2] (compound concentrations: 100 nM and 1000 nM (sheet 'Samples'), CATDS: 7.4326552669870996E-2) it was 630 nM.
Consider `COc1cc2ncn(-c3cc(OCCCc4ccccc4)c(C(N)=O)s3)c2cc1OC` [GSK205189A], for which the potency estimated from few doses in [3] was 575 nM; in [4], 1110 nM.
Consider `Fc1ccc(-c2c(-c3ccncc3)[nH]c3nccnc23)cc1` [RO1155697-000], for which the potency estimated from few doses is 1300 nM in test [5] (setting [21]), 711 nM in test [6] (setting [21]) and 1010 nM in test [7] (setting [21]).
For the compound `COc1cc2ncn(-c3cc(OCc4cccs4)c(C(N)=O)s3)c2cc1OC` [GSK312948A], the results for the potency estimated from few doses in test [5] (setting [21]) and in [8] (setting [21]) were 766 nM and 461 nM, respectively.
With `CN1CCc2ccc(Nc3nccc(-c4c(-c5cccc(NC(=O)c6c(F)cccc6F)c5)nc5ccccn45)n3)cc2C1.Cl` [GSK1010829B], the potency estimated from few doses in [9] (CATDS: 5.3394659124358E-2) is 497 nM; in test [10], 1380 nM; in [7] (compound concentrations: 100 nM and 1000 nM (sheet 'Samples'), CATDS: 3.8396909039531198E-2), 1010 nM; in test [11] (CATDS: 3.29518195590447E-2), 1570 nM; in test [12] (CATDS: 4.3093308654231798E-2), 770 nM; in [13] (CATDS: 6.0028262979631E-2) it was 403 nM. In addition, in test [14] (CATDS: 5.29363400907749E-2), the potency estimated from few doses is 505 nM.
As for `COc1cccc(-c2c[nH]c3c(N/N=C/c4ccncc4)ncnc23)c1` [GW814408X], the potency estimated from few doses in [15] was 1370 nM; in test [16] (setting [21]) it was 1300 nM; in [3] it was 133 nM; in test [4] it was 112 nM; in test [2] (setting [21]), 1180 nM; in test [17] (setting [21]), 1540 nM.
With `COc1cccc(-n2cnc3c(N/N=C/c4ccncc4)ncnc32)c1` [GW813360X], the potency estimated from few doses in test [8] (compound concentrations: 100 nM and 1000 nM (sheet 'Samples'), CATDS: 0.129253463235972) was 2170 nM.
As for `CN1CCN(c2ccc(Nc3nc(N)c(C(=O)c4ccc5c(c4)OCCO5)s3)cc2)CC1` [RO0505124-000], in test [5] (compound concentrations: 100 nM and 1000 nM (sheet 'Samples'), CATDS: 0.36798074276012699), the potency estimated from few doses is 137 nM.
As to `CNC(=O)c1ccccc1Nc1nc(Nc2cccc(CS(C)(=O)=O)c2)ncc1C.O=CO` [GSK1520489A], the potency estimated from few doses in test [6] (compound concentrations: 100 nM and 1000 nM (sheet 'Samples'), CATDS: 1.2545717700139699E-2) was 511 nM; in test [9] (CATDS: 3.3529613297139299E-2) it was 46.5 nM; in test [7] (compound concentrations: 100 nM and 1000 nM (sheet 'Samples'), CATDS: 1.3625362720769099E-2), 389 nM; in test [11] (CATDS: 1.37119506592154E-2), 382 nM; in test [1] (CATDS: 4.9501189051371401E-2), 23.8 nM; in test [18], 550 nM. The potency estimated from few doses was 1050 nM in test [12] (CATDS: 1.0457896251618699E-2); 643 nM in test [13] (CATDS: 1.17680848685595E-2); 813 nM in [2] (compound concentrations: 100 nM and 1000 nM (sheet 'Samples'), CATDS: 1.1089332631068699E-2); 613 nM in test [14] (CATDS: 1.1920002971419799E-2).
As to `Cn1cc(-c2cnc(N)c3c(-c4ccc5c(c4)CCN5C(=O)Cc4ccccc4)csc23)cn1` [GSK2593074A], the potency estimated from few doses in [8] (setting [21]) is 979 nM.
Turning to `CNc1nccc(-c2c(-c3ccc(F)cc3)ncn2C2CCN(C)CC2)n1` [SB-222903], the potency estimated from few doses in test [7] (setting [21]) is 348 nM.
Turning to `COc1cc2nccc(Nc3ccc(Oc4ccccc4)cc3)c2cc1OC.Cl` [GI261656A], the potency estimated from few doses in test [9] (CATDS: 4.2074902264998597E-2) was 1400 nM; in test [11] (CATDS: 3.8994788715485701E-2), 2360 nM; in test [12] (CATDS: 5.3958789023196299E-2) it was 470 nM; in test [13] (CATDS: 7.8976671860543801E-2), 160 nM; in test [8] (compound concentrations: 100 nM and 1000 nM (sheet 'Samples'), CATDS: 9.9796697062305095E-2), 95.6 nM; in test [14] (CATDS: 5.79534996745752E-2), 372 nM.
In the case of `CC(=O)N1CCN(c2ccc(Nc3nccc(-c4sc(C(C)C)nc4-c4cccc(NS(=O)(=O)c5ccccc5)c4)n3)cn2)CC1` [GSK1645872A], the potency estimated from few doses in test [19] is 431 nM; in test [16] (compound concentrations: 100 nM and 1000 nM (sheet 'Samples'), CATDS: 2.2966868813045101E-2), 1680 nM; in test [11] (CATDS: 3.0506753540730399E-2), 710 nM; in test [17] (compound concentrations: 100 nM and 1000 nM (sheet 'Samples'), CATDS: 2.8355440499728699E-2) it was 855 nM.
With `CC(=O)c1c(-c2ccncc2)[nH]c(-c2ccncc2)c1C` [GW493036X], the potency estimated from few doses in [16] (setting [21]) is 1670 nM; in [20], 53.7 nM; in test [3], 400 nM; in test [4], 535 nM.

Values taken from publication PMC11062922 (Nature Chemical Biology, 2023).
